Data taken from PubChem BioAssay (EPA / NIEHS).
Records with an inconclusive call do not appear. Activity calls are given as the source filed them. Rule for the calls: active = hit-call score of the fitted dose curve at least 0.9, where 1 is the maximum; inconclusive = response in the unintended direction; inactive = score below 0.9.

molecular target: human Phosphodiesterase 10 (PDE10), PDE10A (gene 10846) (UniProt Q9Y233); experiment: NVS_ENZ_hPDE10: NovaScreen (NVS) Enzymatic Assay for human Phosphodiesterase 10 (PDE10) (AID 2283195)
How it was run: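 Recombinant human PDE10 with fluorescent substrate, 1 h, product separated by electrophoretic mobility shift. Loss of enzyme activity fitted against DMSO; initial screen 25 uM in duplicate, actives run to 50 uM maximum.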

human Phosphodiesterase 10 (PDE10), PDE10A (gene 10846), sequence (Q9Y233 whole entry, looked up): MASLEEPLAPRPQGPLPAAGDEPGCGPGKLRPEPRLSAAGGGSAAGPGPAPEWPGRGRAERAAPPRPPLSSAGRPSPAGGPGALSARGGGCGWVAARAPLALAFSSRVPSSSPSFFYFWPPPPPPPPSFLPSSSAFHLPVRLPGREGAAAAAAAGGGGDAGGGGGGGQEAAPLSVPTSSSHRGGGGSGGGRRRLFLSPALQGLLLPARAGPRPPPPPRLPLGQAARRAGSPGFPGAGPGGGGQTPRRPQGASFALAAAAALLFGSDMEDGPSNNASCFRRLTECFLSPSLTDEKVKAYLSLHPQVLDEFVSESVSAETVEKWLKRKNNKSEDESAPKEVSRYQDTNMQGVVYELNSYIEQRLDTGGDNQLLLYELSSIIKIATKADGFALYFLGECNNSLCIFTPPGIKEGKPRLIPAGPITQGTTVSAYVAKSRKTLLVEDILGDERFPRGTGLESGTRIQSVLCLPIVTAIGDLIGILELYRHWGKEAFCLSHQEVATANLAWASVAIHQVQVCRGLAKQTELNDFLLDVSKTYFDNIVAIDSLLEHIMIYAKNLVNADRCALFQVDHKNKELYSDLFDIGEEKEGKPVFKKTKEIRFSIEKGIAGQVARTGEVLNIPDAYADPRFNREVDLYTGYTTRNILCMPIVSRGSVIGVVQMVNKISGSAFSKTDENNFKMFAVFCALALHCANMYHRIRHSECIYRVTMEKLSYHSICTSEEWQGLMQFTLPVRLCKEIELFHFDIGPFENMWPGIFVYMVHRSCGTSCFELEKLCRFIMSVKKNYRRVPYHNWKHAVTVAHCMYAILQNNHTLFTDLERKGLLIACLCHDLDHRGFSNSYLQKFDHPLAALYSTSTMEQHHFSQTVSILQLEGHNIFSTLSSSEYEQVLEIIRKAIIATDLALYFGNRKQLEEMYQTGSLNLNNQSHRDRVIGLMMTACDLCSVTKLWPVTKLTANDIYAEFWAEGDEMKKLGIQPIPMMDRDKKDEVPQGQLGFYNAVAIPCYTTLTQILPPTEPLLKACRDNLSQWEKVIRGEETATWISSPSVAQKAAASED

**Q.** Which outcome does the source give for `O=[N+]([O-])c1ccc(Nc2ccccc2)cc1` here?
**A.** inactive

**Q.** Which outcome does the source give for `CC(C)[N+](=O)[O-]` here?
**A.** inactive

**Q.** How did the outcome turn out when `N#Cc1ccccc1Cl` was run?
**A.** inactive

**Q.** `CCOP(=O)(OCC)SCCSCC` was tested. Which outcome did it give?
**A.** inactive

**Q.** `Nc1ccc(N)cc1` was tested. Which AC50 did it give?
**A.** 2.5 µM (active)

**Q.** With `Oc1ccc(Cc2ccc(O)cc2)cc1` as the compound, how does the outcome read?
**A.** inactive

**Q.** `CN(CCCC(O)c1cccnc1)N=O` (configuration not stated) was tested. Which AC50 did it give?
**A.** 35.5 µM (active)

**Q.** With `CC(C)(C)c1ccc(CCOc2ncnc3ccccc23)cc1` as the compound, how does the outcome read?
**A.** inactive

**Q.** Which outcome does the source give for `CCCCOP(=O)(CCCC)OCCCC` here?
**A.** inactive

**Q.** Which outcome does the source give for `c1ccc2sc(SNC3CCCCC3)nc2c1` here?
**A.** inactive

**Q.** For `COc1ccccc1N`, which outcome is on record?
**A.** inactive

**Q.** For `CC1CC(=O)O1` (configuration not stated), which outcome is on record?
**A.** inactive

molecular target: human Phosphatase and Tensin Homolog (PTEN), PTEN (gene 5728) (UniProt P60484); experiment: NVS_ENZ_hPTEN: NovaScreen (NVS) Enzymatic Assay for human Phosphatase and Tensin Homolog (PTEN) (AID 2283203)
How it was run: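 Cell-free recombinant human PTEN with fluorescent substrate; product separated by electrophoretic mobility shift and read by fluorescence 1 h after dosing. Primary screen in duplicate at 25 uM, actives followed in concentration series versus DMSO.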

human Phosphatase and Tensin Homolog (PTEN), PTEN (gene 5728), sequence (P60484 whole entry, looked up): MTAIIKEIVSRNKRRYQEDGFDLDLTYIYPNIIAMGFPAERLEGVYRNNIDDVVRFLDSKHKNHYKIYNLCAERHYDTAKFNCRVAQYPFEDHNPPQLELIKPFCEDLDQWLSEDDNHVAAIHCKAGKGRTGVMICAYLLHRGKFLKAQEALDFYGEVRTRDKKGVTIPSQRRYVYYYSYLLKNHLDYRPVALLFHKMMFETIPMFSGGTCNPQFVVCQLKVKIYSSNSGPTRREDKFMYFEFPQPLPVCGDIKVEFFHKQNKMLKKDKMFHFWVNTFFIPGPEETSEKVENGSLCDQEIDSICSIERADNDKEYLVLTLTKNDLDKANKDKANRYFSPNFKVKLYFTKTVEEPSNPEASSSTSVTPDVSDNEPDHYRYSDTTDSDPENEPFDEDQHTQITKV

**Q.** With `Cc1ccccc1OP(=O)(Oc1ccccc1C)Oc1ccccc1C` as the compound, how does the AC50 read?
**A.** 45.1 µM (active)

**Q.** For `CCCCC(CC)COC(=O)Cl` (configuration not stated), which AC50 is on record?
**A.** 4.14 µM (active)

**Q.** Which outcome does the source give for `OC(Cc1ccccc1Cl)(Cn1[nH]cnc1=S)C1(Cl)CC1` (configuration not stated) here?
**A.** inactive

**Q.** With `COCC(=O)N(c1c(C)cccc1C)[C@H](C)C(=O)OC` as the compound, how does the outcome read?
**A.** inactive

**Q.** For `CC(C)(COCC1CO1)COCC1CO1` (configuration not stated), which outcome is on record?
**A.** inactive

**Q.** For `C[C@]12CC[C@@H](O)C[C@@H]1CC[C@@H]1[C@@H]2CC[C@]2(C)C(=O)CC[C@@H]12`, which outcome is on record?
**A.** inactive

**Q.** For `O=C1c2ccccc2C(=O)C1C(=O)C(c1ccccc1)c1ccc(Cl)cc1` (configuration not stated), which AC50 is on record?
**A.** 15.2 µM (active)

**Q.** Which AC50 does the source give for `Cc1ccccc1OP(=O)(Oc1ccccc1)Oc1ccccc1` here?
**A.** 44.9 µM (active)

**Q.** How did the outcome turn out when `Nc1c(Oc2ccccc2)cc(O)c2c1C(=O)c1ccccc1C2=O` was run?
**A.** inactive

**Q.** Which outcome does the source give for `Cc1cccc(OP(=O)(Oc2cccc(C)c2)Oc2cccc(C)c2)c1` here?
**A.** inactive
